Results taken from publication PMC7819943, “Rice protein-binding microarrays: a tool to detect cis-acting elements near promoter regions in rice”.
Over roughly 68,000 sequences, “fluorescence intensity (a.u.)” has its median near 9,100; the highest 2% begin near 16,000. The sample as a whole holds a higher share of the highest values than the screen did.

biological target: OsWRKY34 (Oryza sativa, UniProt Q0JBA9 1-250); assay: protein-binding microarray (RPBM); PBS, 2% BSA, 51.3 ng/ul salmon testes DNA, 50 uM zinc acetate, 200 nM TF, 25 C, 1 h; high values mean tight binding; conditions: protein: recombinant; tags: N-terminal polyhistidine and DsRed monomer fusion (pET32a); label: CyDye5-dUTP incorporated in the synthesized complementary strand; 3' TTTTT single-stranded linker to array surface; dsDNA, one strand shown
Sequence (Q0JBA9 entry or part of it): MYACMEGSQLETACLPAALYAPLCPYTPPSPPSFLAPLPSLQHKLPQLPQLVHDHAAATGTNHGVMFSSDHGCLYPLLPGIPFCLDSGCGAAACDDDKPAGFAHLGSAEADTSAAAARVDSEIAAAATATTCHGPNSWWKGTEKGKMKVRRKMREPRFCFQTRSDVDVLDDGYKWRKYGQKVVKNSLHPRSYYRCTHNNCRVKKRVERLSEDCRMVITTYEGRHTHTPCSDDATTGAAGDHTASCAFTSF
Method in brief: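 Binding signal is reported as fluorescence intensity per feature (arbitrary units) from an Axon 4000B scanner. Incubation used 200 nM of each Ni–NTA-purified, N-terminally polyhistidine- and DsRed-fused transcription factor from E. coli BL21-CodonPlus on a double-stranded custom Agilent array for 1 h at 25 °C, with 50 µM zinc acetate in the buffer, followed by washing.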

Row | Sequence | binding signal
1 | GTTCATTTTATAGTCTAGCAAAATTTCCTCTCTTTTTTTTCGGAGTCACCTAGTGCAG | 10700 fluorescence intensity (a.u.)
2 | TACTGGGGAATCGGTGGTGGTGGCGGCGGCGGTGGCGGCGCGGAGTCACCTAGTGCAG | 9690 fluorescence intensity (a.u.)
3 | CCTTGTACCTCTGTCCAGATTCATTGTACTAAGATATGTCCGGAGTCACCTAGTGCAG | 8540 fluorescence intensity (a.u.)
4 | GAATTGATCTCATGCATGCCAACCCTTCTAGCAATCTATCCGGAGTCACCTAGTGCAG | 9310 fluorescence intensity (a.u.)
5 | CCTTGGCAGTGGGGCGGAGGGGCGGTGTCGGTGCTGGCGGCGGAGTCACCTAGTGCAG | 13800 fluorescence intensity (a.u.)
6 | GCCCCATCCACCGCACCACACGTCTCTTTTTTTCGCGACTCGGAGTCACCTAGTGCAG | 14600 fluorescence intensity (a.u.)
7 | TCTCCCCTTTCTGCTTCTGCTGCTTCTCCCTTTCCCTCTCCGGAGTCACCTAGTGCAG | 8200 fluorescence intensity (a.u.)
8 | GGAGGTGGGAGTGGGCAGTGGCTCGGCTCGTCGTCCTGGGCGGAGTCACCTAGTGCAG | 8780 fluorescence intensity (a.u.)
9 | GGGGAGGCGAGGCGGCGAGGTTATAAAAACGGTGGGGTGGCGGAGTCACCTAGTGCAG | 12200 fluorescence intensity (a.u.)
10 | CTTTTGACTGCCACAGTGTGTTAGGTATATGTTTGTTTCACGGAGTCACCTAGTGCAG | 11700 fluorescence intensity (a.u.)
11 | CTCGCCTGACCCTGTCAAACGCCGGGCCGCGGACCCCGCCCGGAGTCACCTAGTGCAG | 8970 fluorescence intensity (a.u.)
12 | AGTGTTAGTTGACTGTTAGTCAAAGGTTAGTTTTTTTCGTCGGAGTCACCTAGTGCAG | 9180 fluorescence intensity (a.u.)
13 | TTTCAGGTTTTGCATTTCACACCTCTGTCGTCATACTTGACGGAGTCACCTAGTGCAG | 17800 fluorescence intensity (a.u.)
14 | ATACTAGTCCATTCGAGTTGAAACGTTCAGTGAACAGCTACGGAGTCACCTAGTGCAG | 8030 fluorescence intensity (a.u.)
15 | TCATCAATGTCGACTTCTGTTTTGAAGTCGCTTTTTCATCCGGAGTCACCTAGTGCAG | 9100 fluorescence intensity (a.u.)
16 | CCAAAAACCTCTACTCTTCCGCGTCTTGGAAAATTCTTCTCGGAGTCACCTAGTGCAG | 9300 fluorescence intensity (a.u.)
17 | GGGGAAGGAGAAGAGGAAGGAGAGGGGAGGAGGAGGAGGGCGGAGTCACCTAGTGCAG | 8870 fluorescence intensity (a.u.)
18 | GTCTCTTTCCGCTGCTTCGTTTCTGTCTCCGGTTTATTCACGGAGTCACCTAGTGCAG | 18800 fluorescence intensity (a.u.)
19 | TTACACTGTTCATGTCTCACGTTTGACCGTTCGTTTTATTCGGAGTCACCTAGTGCAG | 16400 fluorescence intensity (a.u.)
20 | GCCCTTTTCACGGTTTTTCCTGATCTTTCTGGGCTTTCTCCGGAGTCACCTAGTGCAG | 18800 fluorescence intensity (a.u.)
21 | TGTTGTCGTCGTCCCTCTTCCTTTCCTTTCCTTTCCTTGCCGGAGTCACCTAGTGCAG | 8870 fluorescence intensity (a.u.)
22 | CAAATTAGATGTTATTTTGACTTTTTTTTACAATATTTGACGGAGTCACCTAGTGCAG | 10600 fluorescence intensity (a.u.)
23 | CTAAATATTTAACGCTGTTGACTTTTTAAAACATATTTGACGGAGTCACCTAGTGCAG | 9280 fluorescence intensity (a.u.)
24 | AATACTCCCTCCGTTTCGAAATATTTGACGCCGTTGACTTCGGAGTCACCTAGTGCAG | 12400 fluorescence intensity (a.u.)

Row | Sequence | binding signal
25 | GCCGTTGACTTTTTTAAACATGTTTGACCGTTCGTCTTATCGGAGTCACCTAGTGCAG | 45200 fluorescence intensity (a.u.)
26 | TTTGGTGGTGTGCAAGTGGAGTGGTTTATAAAATTATGTCCGGAGTCACCTAGTGCAG | 8980 fluorescence intensity (a.u.)
27 | CTTGCGGTTCATTTGGGGTTGGTTGGTTCTAGGGTACTGTCGGAGTCACCTAGTGCAG | 16700 fluorescence intensity (a.u.)
28 | AACCAAACAACCGTTGTCTTGGCACAGCTGTCGCAACCTGCGGAGTCACCTAGTGCAG | 8200 fluorescence intensity (a.u.)
29 | CCGCCATGTGGGCCCCACCTCGCCGCCTCCGCTCCACTCTCGGAGTCACCTAGTGCAG | 13600 fluorescence intensity (a.u.)
30 | CTCGTCATTGTTCCCATGTTTTTCTATTTCATTTCTAATTCGGAGTCACCTAGTGCAG | 9350 fluorescence intensity (a.u.)
31 | TGTCAGTCACTGTCCCCTTCGTGGTCGTCTTCGCCACTTCCGGAGTCACCTAGTGCAG | 9210 fluorescence intensity (a.u.)
32 | GTGCCTGTTTGCTTCAGTGATGCTGGTGGTGGTTGCCTAACGGAGTCACCTAGTGCAG | 9460 fluorescence intensity (a.u.)
33 | GTTCTCTAGCCGCTTGTGATACTCGCAATCCTAAACCACGCGGAGTCACCTAGTGCAG | 8410 fluorescence intensity (a.u.)
34 | CAGATTGTTTTCCATGATTCTTAGCCTCTCTGATGTTTGACGGAGTCACCTAGTGCAG | 9640 fluorescence intensity (a.u.)
35 | TGGTGGGCGGTGGAGTTATTTTCTTAATAGAGCATTGAGACGGAGTCACCTAGTGCAG | 23900 fluorescence intensity (a.u.)
36 | GGTGTGATATATCTGGTTTTGTGGTTCGGTGGGGTAATTCCGGAGTCACCTAGTGCAG | 22000 fluorescence intensity (a.u.)
37 | GAACTGCTCCCTCCATCCATAAATATTTGACGCCGTTGACCGGAGTCACCTAGTGCAG | 11900 fluorescence intensity (a.u.)
38 | GGGAGAGGGGTGTGGGGCGGAGAGGGAGAGGGAGATGGGACGGAGTCACCTAGTGCAG | 9680 fluorescence intensity (a.u.)
39 | CGATCGATCGATCGCGCGCCTCCGCCTATAAATTCTTGCCCGGAGTCACCTAGTGCAG | 8230 fluorescence intensity (a.u.)
40 | ACCGTCTCATCTTCTTCTTCCTCCTCCTCTGATCTTCTCCCGGAGTCACCTAGTGCAG | 8220 fluorescence intensity (a.u.)
41 | CCCCAAAATACTCGACGCTGAACTTTCCCATCAGCTAGTACGGAGTCACCTAGTGCAG | 8280 fluorescence intensity (a.u.)
42 | TCCTCCTTTCTCGCTCTCGCTCTGTCCGATCGGAGCCATGCGGAGTCACCTAGTGCAG | 8490 fluorescence intensity (a.u.)
43 | GCAATTTTTTACGCCCACACGACTGTCCGAGAGCAATATGCGGAGTCACCTAGTGCAG | 8170 fluorescence intensity (a.u.)
44 | CCGGCAAAAGTCTCTCCATCTTGTCATCGTCTTCTCCAGCCGGAGTCACCTAGTGCAG | 8410 fluorescence intensity (a.u.)
45 | GCGGAATGGGCGGCGGTGGAGGTGGCGGGTTTGGAGGCGGCGGAGTCACCTAGTGCAG | 16700 fluorescence intensity (a.u.)
46 | TTAGTACTATTAATTTGGTGGGGTTGGGTGGGTGCTGTAACGGAGTCACCTAGTGCAG | 16700 fluorescence intensity (a.u.)
47 | GAGCTGGGGTGGTGTTTGTTTGTGGGTGTGTTTGTGTGCTCGGAGTCACCTAGTGCAG | 15900 fluorescence intensity (a.u.)
